Measured values reported in the supplement of paper PMC4371806.
Over roughly 1,600 compounds, “plate-normalized OD600 growth (mean of duplicates)” has its median near 0.31; the lowest 2% begin near 0.23. What follows is part of a selection rich in the lowest values, with near analogues and random picks from the rest.

Tested on: Escherichia coli BW25113
Assay: plate-normalized OD600 growth (mean of duplicates) (OD600 (normalized)); higher = more growth (less inhibition)
Details: 10 µM
Experimental: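 E. coli BW25113 in LB (100 µl, 96-well, no shaking) was exposed to 10 µM of each compound (here the ChemBridge subset of a ~30,000-member library) and grown at 37°C for 24 h or 15°C for 48 h, in duplicate. Growth was read as OD600 and the duplicate ODs were normalized across screening plates to correct plate-to-plate variation.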

Structure (SMILES) | plate-normalized OD600 growth (temperature: 15°C, 48 h) | plate-normalized OD600 growth (temperature: 37°C, 24 h)
CC1CCCC(C)N1C(=O)c1ccc(Br)cc1 (stereo not given) | 0.25 | 0.617
CC(C)(C)NC(=O)c1ccccc1C(=O)NC(C)(C)C | 0.263 | 0.63
CN1CCCC1CCNC1CC2CCC1C2 (stereo not given) | 0.299 | 0.637
N#Cc1ccc(-c2cccs2)[nH]c1=O | 0.236 | 0.644
O=[N+]([O-])c1ccccc1CNC1C2CC3CC(C2)CC1C3 (stereo not given) | 0.238 | 0.612
COc1cc(CN2CCSCC2)c([N+](=O)[O-])cc1OC | 0.23 | 0.6
Clc1ccc(-c2csc(Nc3ccc4c(c3)OCO4)n2)cc1 | 0.24 | 0.61
CC(=O)Nc1cccc(NC(=O)Nc2cccc(Cl)c2)c1 | 0.236 | 0.585
O=C1CC(N2CCOCC2)C(=O)N1c1ccc(I)cc1 (stereo not given) | 0.257 | 0.645
O=C(O)c1ccc(S(=O)(=O)c2ccc(O)cc2)cc1 | 0.247 | 0.592
O=C(O)c1ccc2c(c1)C(=O)N(c1c[nH]c(=O)[nH]c1=O)C2=O | 0.239 | 0.592
Cn1c(C=O)nc2cc([N+](=O)[O-])ccc21 | 0.241 | 0.625
COc1ccc(NC(=O)c2ccccc2Br)c(OC)c1 | 0.258 | 0.615
N#CSc1cnc(NC2CCCCC2)s1 | 0.254 | 0.611
N#Cc1c(NC(=O)c2cc3ncc(Br)cn3n2)sc2c1CCCC2 | 0.263 | 0.623
CCn1c(C)c(C=O)c2cc([N+](=O)[O-])ccc21 | 0.223 | 0.608
O=[N+]([O-])c1ccc(N2CCN(Cc3cccs3)CC2)cc1 | 0.22 | 0.599
COc1ccc(NCc2ccc(C)s2)cc1OC | 0.244 | 0.604
COc1ccc2nc3c(nc2c1)C(=O)c1ccccc1-3 | 0.234 | 0.611
COc1ccccc1N1C(=O)CC(N2CCN(c3ccc([N+](=O)[O-])cc3)CC2)C1=O (stereo not given) | 0.282 | 0.637
COc1ccc(CNC2C3CC4CC(C3)CC2C4)c(OC)c1 (stereo not given) | 0.224 | 0.615
N#CC1=C(N)OC2=C(C(=O)CCC2)C1c1cccnc1 (stereo not given) | 0.238 | 0.629
Cn1cccc1C1Nc2ccccc2NC2=C1C(=O)CC(C)(C)C2 (stereo not given) | 0.222 | 0.609
CN(CCc1ccccn1)Cc1ccc(Cl)c(Cl)c1 | 0.222 | 0.622
O=[N+]([O-])c1ccc(N2CCN(Cc3ccc(Br)s3)CC2)cc1 | 0.242 | 0.58
N#CCCN(CCN1CCCC1)S(=O)(=O)c1cccc2nsnc12 | 0.253 | 0.624
CCN(CC)CCN(C)C/C=C/c1ccccc1 | 0.208 | 0.608

Structure (SMILES) | plate-normalized OD600 growth (temperature: 15°C, 48 h) | plate-normalized OD600 growth (temperature: 37°C, 24 h)
NS(=O)(=O)c1ccc(NC(=O)c2ccccc2Cl)cc1 | 0.24 | 0.604
Cc1nc(N)nc(OCC(F)(F)C(F)F)c1Br | 0.221 | 0.604
COc1cccc(Nc2nc(-c3ccc(OC)c(F)c3)cs2)c1 | 0.245 | 0.609
C=CCSc1nc(O)c(CC)c(=O)n1-c1ccccc1 | 0.233 | 0.62
CC(=O)N1c2ccccc2NC2=C(C(=O)CC(C)(C)C2)C1c1cccn1C (stereo not given) | 0.253 | 0.612
CCCN(CCO)Cc1ccccc1F | 0.235 | 0.589
CC(=O)c1sc(N2N=C(c3ccccc3)CC2c2ccccc2)nc1C (stereo not given) | 0.254 | 0.656
O=C(O)CSc1cccc(C(=O)Nc2ccc(Br)cc2)c1 | 0.249 | 0.611
Cc1ccc(S(=O)(=O)N(CC(=O)O)c2cccc(Cl)c2)cc1 | 0.268 | 0.636
CCN(CC)CCOc1ccccc1Br | 0.233 | 0.621
O=C(O)CCCC(=O)Nc1ccc(Cl)c(Cl)c1 | 0.247 | 0.602
Cc1cc(C)n(C(=O)c2ccccc2F)n1 | 0.251 | 0.635
c1ccc(CCCN2CCOCC2)cc1 | 0.251 | 0.615
CN1CCCN(CC2CC3C=CC2C3)CC1 (stereo not given) | 0.225 | 0.656
Cc1cccc(-c2nc(-c3cccnc3)no2)c1 | 0.244 | 0.605
CC(=O)c1ccc(NS(=O)(=O)c2cc(S(=O)(=O)c3ccccc3)ccc2C)cc1 | 0.278 | 0.649
O=C(CN1CCCCC1)NC12CC3CC(CC(C3)C1)C2 | 0.274 | 0.65
Cc1n[nH]c(C)c1CCCCOc1ccc(Br)cc1 | 0.216 | 0.601
CC(C)(C)C(=O)ON1C(=O)c2ccccc2C1=O | 0.25 | 0.616
N#C/C(=C\c1ccc(Br)o1)c1nc(-c2ccccc2)cs1 | 0.246 | 0.6
Cc1cc(C)n(C(=O)c2ccc(Cl)cc2)n1 | 0.256 | 0.636
COc1ccc(-c2csc(N)n2)cc1Br | 0.26 | 0.647
O=C(c1ccc(Br)o1)N1CCN(c2ccc([N+](=O)[O-])cc2)CC1 | 0.262 | 0.622
Cc1nc(N)sc1-c1csc(Nc2ccc(O)cc2)n1 | 0.239 | 0.621
CSc1nc2sc3c(c2c(=O)n1C)CCCC3 | 0.246 | 0.618
C1CCCC(NCCN2CCCCC2)CCC1 | 0.234 | 0.588
O=C(Nc1ccc(F)cc1F)c1cccc(Br)c1 | 0.259 | 0.605

Structure (SMILES) | plate-normalized OD600 growth (temperature: 15°C, 48 h) | plate-normalized OD600 growth (temperature: 37°C, 24 h)
COc1ccc(S(=O)(=O)N2CCN(Cc3cccc(F)c3)CC2)cc1 | 0.245 | 0.614
Cc1cc(=O)[nH]c2ccc([N+](=O)[O-])cc12 | 0.244 | 0.609
O=C(Nc1ccc(Br)cc1)c1cccnc1 | 0.244 | 0.633
Cc1ccc(S(=O)(=O)CCSc2cccc(C(=O)Nc3ccccc3)c2)cc1 | 0.243 | 0.633
CC(=O)c1c(C)[nH]n(-c2ccccc2)c1=O | 0.252 | 0.618
COc1ccc(N/C=C(/c2cc(O)ccc2O)[N+](=O)[O-])cc1 | 0.255 | 0.624
CCCCOc1ccc(CN2CCC(O)CC2)cc1 | 0.272 | 0.664
Cc1ccc(OCCCCc2c(C)n[nH]c2C)cc1 | 0.276 | 0.62
N#Cc1c(N)nc2c(c1-c1ccco1)CCCCCC2 | 0.249 | 0.615
CN(C)c1ccc(CN2CCc3c([nH]c4ccccc34)C2)cc1 | 0.275 | 0.622
Cc1cc(NO)nc(-c2ccc(Br)cc2)n1 | 0.221 | 0.622
O=C(Nc1ccc(Cl)cc1)c1ccccc1Br | 0.264 | 0.633
O=C1c2cccc([N+](=O)[O-])c2C(=O)N1n1cnnc1 | 0.258 | 0.629
CCOc1ccc(-c2ncnn2-c2ccc([N+](=O)[O-])cc2)cc1 | 0.222 | 0.625
O=c1[nH]c2nonc2nc1Nc1ccccc1 | 0.245 | 0.603
CCOc1ccc(Nc2nc(-c3ccc(C)c(C)c3)cs2)cc1 | 0.248 | 0.605
NS(=O)(=O)c1ccc(-c2ccc(C=O)o2)cc1 | 0.227 | 0.612
CCOc1cc(/C=C(\C#N)c2nc(-c3ccc(OC)cc3)cs2)ccc1O | 0.262 | 0.615
Cc1ccc(OCCCNC(C)(C)C)cc1 | 0.244 | 0.608
CCC(CO)NC1=C([N+](=O)[O-])C(=O)CC(C)(C)C1 (stereo not given) | 0.282 | 0.666
Cc1ccc(N2C(=O)CC(N3CCN(c4ccc([N+](=O)[O-])cc4)CC3)C2=O)c(C)c1 (stereo not given) | 0.218 | 0.612
COc1ccc(Cl)cc1NC(=O)c1ccccc1Br | 0.222 | 0.627
N#CC1=C(SCC(=O)Nc2ccc(Br)cc2)NC(=O)C(C#N)C12CCCCC2 (stereo not given) | 0.257 | 0.604
COc1ccc(-c2cn3ccccc3n2)cc1F | 0.229 | 0.633
Cc1ccc(CN(C)CCc2ccccn2)cc1 | 0.272 | 0.619
COc1cccc(N2CCN(CC3CC4C=CC3C4)CC2)c1 (stereo not given) | 0.296 | 0.627
CN(C)c1ccc(CN2CCc3ccccc3C2)cc1 | 0.244 | 0.619

Structure (SMILES) | plate-normalized OD600 growth (temperature: 15°C, 48 h) | plate-normalized OD600 growth (temperature: 37°C, 24 h)
O=C1CCCc2c1nc(-c1cccc([N+](=O)[O-])c1)n2O | 0.224 | 0.596
NCC(=O)Nc1ccc(Br)cc1 | 0.227 | 0.606
C=CCNC(=O)c1ccc(CN2CCc3ccccc3C2)cc1 | 0.217 | 0.6
COc1ccc(NC(=O)c2ccccc2OC)cc1OC | 0.248 | 0.615
Cn1c2ccccc2c2nc3ccc([N+](=O)[O-])cc3cc21 | 0.249 | 0.639
O=C(/C=C/c1ccc(-c2ccc(F)cc2)o1)c1cccs1 | 0.253 | 0.617
Cc1ccccc1CN(C)C1CCN(C)CC1 | 0.256 | 0.628
O=C1CCCc2c1nn(-c1ccccc1)[n+]2[O-] | 0.249 | 0.618
Cc1cc(=O)[nH]c(SCC(=O)Nc2ccc(Br)cc2)c1C#N | 0.214 | 0.594
CCC1CCCCN1C(=O)c1cccc([N+](=O)[O-])c1C (stereo not given) | 0.247 | 0.612
CN(C)/C=C/c1c(C=O)c2cc([N+](=O)[O-])ccc2n1C | 0.238 | 0.596
O=C(Nc1ccc(Oc2ccc(NC(=O)c3cccnc3)cc2)cc1)c1cccnc1 | 0.27 | 0.629
CC1(C)CC(=O)C=C(Nc2ccc(F)c(F)c2)C1 | 0.247 | 0.617
CC1=C(C#N)C(c2ccc(N(C)C)cc2)C2=C(CCCC2=O)N1 (stereo not given) | 0.248 | 0.638
CN1CCC(NCc2ccccc2F)CC1 | 0.212 | 0.645
Cc1nn(-c2ccccc2)c(N2CCCCC2)c1C=O | 0.266 | 0.62
O=C1c2ccccc2C(=O)N1c1nccs1 | 0.239 | 0.622
Fc1ccc(CN2CCN(c3ncccn3)CC2)cc1 | 0.253 | 0.629
COc1ccc(Nc2nc(-c3ccc(F)cc3F)cs2)cc1 | 0.251 | 0.633
Cc1ccc(NC(=O)[C@@H]2C3C=CC(C3)[C@@H]2C(=O)O)c(C)c1 (stereo not given in full) | 0.247 | 0.648
CCOC(=O)N1CCN(Cc2c(F)cccc2F)CC1 | 0.263 | 0.656
O=C(O)Cn1c2ccccc2c2cc([N+](=O)[O-])ccc21 | 0.226 | 0.625
O=C(c1ccccc1[N+](=O)[O-])N1CCN(C(c2ccccc2)c2ccccc2)CC1 | 0.259 | 0.627
COc1ccc(Cc2ccc(OC)c(N)c2)cc1N | 0.254 | 0.632
